Compound activity as filed in PubChem BioAssay.
Only some compounds are listed: those with a hit (about 17% of all), similar ones and a draw of the others.
HT1080-NT tox: kills 2HG-producing HT-1080-NT fibrosarcoma cells; HT-1080-NT fibrosarcoma viability, CellTiter-Glo ATP luminescence, 48 h; 1.6% of 360,000 active; Potency, µM (series often up to 46.1 µM), for the others: top-dose activity, negative = less viability, actives largely listed as cytotoxic; AID 686970;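 also: NT is the 2HG producing partner of a matched IDH1 knockdown line; 0% = DMSO-treated cells and -100% = media-only wells without cells; nearly all actives have a fitted effect of over 55% in size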
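Luminescent CellTiter-Glo readout after 48 hours of compound exposure at 37 degrees C defined viability of HT-1080-NT cells. Activity was normalized to DMSO wells and cell-free media wells; concentration-response curves were fitted and assigned curve classes.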
TDP1 cell noCPT: qHTS for Inhibitors of human tyrosyl-DNA phosphodiesterase 1 (TDP1): qHTS in cells in absence of CPT; DT40 Tdp1-/- hTDP1 cells, no CPT, ATP luminescence, 48 h; Potency, µM (titrated, usually from 46.2 µM), inactives show at the top dose activity change, negative = growth inhibition, most hits filed as inhibitors; 15% of 420,000 active; AID 686978, 2013; also: % is scaled to controls: 0 for no effect and ±100 for the full control effect; nearly all actives have a fitted effect of over 55% in size
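Chicken DT40 Tdp1-/- cells stably complemented with human TDP1 were seeded at 400 cells/well with DMSO in place of 20 nM camptothecin. After compound pinning, cells grew at least 48 hr at 37 °C; viability read by CellTiter-Glo luminescence.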
TGFb SMAD3 inh: inhibitors of TGF-b signaling; HepG2 CAGA-GFP TGF-b/SMAD3 reporter, GFP fluorescence, 18 h; TGF-beta stimulated, 500 pg/mL final; Potency, µM (top dose mostly 46.1 µM), for the others: top-dose activity, negative = inhibition, actives largely listed as inhibitors; 1.2% of 410,000 active; also: % is scaled to controls: 0 for no effect and ±100 for the full control effect; nearly all actives have a fitted effect of over 65% in size
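Inhibition was scored as loss of TGF-beta-induced (500 pg/mL final, 18 hours, 37 degrees C) GFP in HEPG2 cells carrying a CAGA-GFP reporter, in DMEM with 1% FBS. Well GFP was summed per cell; Activity was normalised to unstimulated and stimulated DMSO wells, then concentration-response fitting.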
TDP1 cell CPT: DT40-hTDP1 cell growth loss with CPT | chicken DT40 Tdp1-/-;hTDP1 cells + 20 nM CPT, ATP luminescence, 48 h | Potency, µM (titrated, usually from 46.2 µM), inactives show top-dose activity change, negative = growth inhibition, most hits filed as inhibitors | 12% of 420,000 active | AID 686979; also: % is scaled to controls: 0 for no effect and ±100 for the full control effect; nearly all actives have a fitted effect of over 55% in size
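Cell growth measured by CellTiter-Glo luminescence after a minimum 48 h, 37 C compound exposure with 20 nM CPT in Tdp1-knockout DT40 cells stably expressing hTDP1, seeded 400/well; qHTS titration format.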
HepG2 viability: HepG2 cytotoxicity, counter-screen for TGF-b inhibitors. HepG2 CAGA-GFP viability, ATP luminescence, 18 h. Potency, µM (doses to about 46.1 µM), for the others: top-dose activity change, negative = cytotoxicity, most hits filed as cytotoxic. 0.76% of 410,000 active. AID 588856
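HepG2 CAGA-GFP cells (1000/well, DMEM with 1% FBS) received compound, then TGF-beta at 500 pg/mL final, and were incubated 18 hours at 37 degrees C. Viability was read by CellTiter-Glo luminescence. Media-only wells were set as complete cell-killing and DMSO as no toxicity.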
HT1080 IDH1KD tx: HT-1080 IDH1 knockdown cell toxicity (counter line). 2% of 360,000 active. Potency, µM (titrated, usually from 46.1 µM), for inactives: top-dose activity, negative = toxicity, actives largely listed as cytotoxic. AID 686971. HT-1080 IDH1 knockdown viability, ATP luminescence, 48 h;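 also: 0% = DMSO wells and -100% = cell-free medium wells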
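Assay cells: HT-1080 with IDH1 knockdown, 750 per well, RPMI/5% FBS. Exposure: 48 h at 37 °C following 2 h pre-incubation. Read: CellTiter-Glo luminescence; fitted concentration-response, curve class assigned.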
The depositor's hits bear a star; u = inconclusive; x = no result shown. Calls follow the shape of the dose curve; as a rule, active = well fitted curve in the direction sought with a large enough effect; inconclusive = small, poorly fitted or top-dose-only effect, or another doubt; inactive = no such curve, though single readings can be large; an effect the other way counts as inactive or inconclusive. Potency is read from the fitted curve at half-maximal effect.

SMILES	HT1080-NT tox	TDP1 cell noCPT	TGFb SMAD3 inh	TDP1 cell CPT	HepG2 viability	HT1080 IDH1KD tx
O=C(CC1OC(=O)c2ccccc21)Nc1cccc(S(=O)(=O)N2CCCCCC2)c1 (centres undefined)	1%	u	-6%	u	-19%	-3%
CCN(CC)C(=O)Cn1cc(/C=C(\C#N)C(=O)N2CCN(c3ccccc3)CC2)c2ccccc21	5%	u	u	21µM*	-6%	3%
CC(C)n1c(=O)c2ccccc2n1Cc1cn(-c2ccc(Cl)cc2)nn1	0%	u	-3%	u	-4%	-9%
COc1ccc(C)cc1-n1nnnc1SCC1CCCCO1 (centres undefined)	-4%	-12%	8%	-12%	-2%	2%
CC(OC(=O)COc1ccccc1)C(=O)NC1CCCC1 (centres undefined)	4%	9%	-4%	-2%	3%	4%
C=CCNc1nc(Cl)nc(Nc2cc(Cl)ccc2OC)n1	-10%	u	-4%	u	-18%	-19%
Cc1ccc(C)c(C(O)c2ncc(-c3ccc(F)cc3)[nH]2)c1 (centres undefined)	2%	15µM*	-3%	16µM*	-11%	-3%
Cc1c(Cl)cccc1NC(=O)Nc1ccc(C(N)=O)cc1	9%	-24%	0%	6%	18%	8%
CCN(CCCNC(=O)CN1N=C(c2ccc(C)cc2)CCC1=O)c1ccccc1	x	23µM*	u	u	-23%	x
Cc1cccc(NC(=O)CN2C(=O)c3ccccc3Sc3ncccc32)c1C	x	u	-10%	u	-4%	x
O=C(CCN1C(=O)/C(=C/c2ccccc2F)SC1=S)Nc1ccccn1	8%	-23%	u	-17%	-3%	13%
CC1=Nc2ccccc2/C1=C\c1nc(-c2ccccc2)oc1O	-4%	-9%	44%	5%	-7%	-5%
CN(C)C(=O)c1ccc(-c2ccc3ncnc(N(C)Cc4ccco4)c3c2)cc1	x	u	x	5.8µM*	x	x
CCOC(=O)c1sc2nc(C)[nH]c(=S)c2c1C	-7%	21µM*	-15%	u	-7%	-6%
Cc1ccc(C(=O)Nc2ccc(NC(=O)c3ccco3)c(C)c2)cc1	8%	-18%	0%	-4%	-2%	-2%
Cc1cccc(-c2nc3cc(NC(=O)Cc4ccc(Cl)cc4)ccc3o2)c1	x	10µM*	-2%	16µM*	6%	x
CCN(Cc1ccccc1)C(=O)c1cccc(S(=O)(=O)N2CCN(c3ccccc3)CC2)c1	-15%	21µM*	-10%	16µM*	-27%	-1%
O=C(NCc1ccco1)c1cccnc1-c1nc2ccccc2s1	2%	29µM*	-23%	21µM*	-10%	14%
CCOC(=O)N1CCN(C(=O)c2cn(C)c3ccc(S(=O)(=O)N(C)C4CCCCC4)cc3c2=O)CC1	6%	2%	7%	-10%	-3%	5%
COc1ccc(C(=O)N2CCC3(CCCN(c4ncccn4)C3)CC2)cc1	x	u	x	2%	x	x
COc1ccc([C@H]2C[C@H](O)[C@@H](n3cc(COC(=O)c4ccccc4)nn3)CN2CC2CCCCC2)cc1	u	23µM*	u	23µM*	-120%	u
CCOC(=O)c1cc(NC(=O)N(C)C2CCCCC2)c(C)nc1C	17%	-6%	8%	-5%	8%	-1%
